# Compound activity deposited in PubChem by The Scripps Research Institute Molecular Screening Center.
# Most compounds without a hit are left out; they make up all but 4.1% or so of the library.
# ssDAF-12 act – S. stercoralis DAF-12 activation, primary screen | HEK293 ssDAF-12/GRIP1 lit1-tk-luc reporter, luminescence; % of 3 µM dafachronic acid response | activation, % at 6.8 µM | 370,000 tested, 1% active | AID 652126;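 active means activation above the mean over all tested compounds plus 3 SD, cut at about 0.9% in these data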;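 further: 0% = DMSO-only wells and 100% = 3 µM delta7-dafachronic acid wells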
# hgDAF12 agonist – agonists of H. glycines DAF-12 nuclear receptor; activation, % at 6.8 µM; 370,000 tested, 1.8% active; AID 687014; HEK293 GAL4-hgDAF12 UAS-luciferase reporter, agonist luminescence; normalized to butyrate control;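 active means activation above a cutoff set at the mean of all screened compounds plus 3 SD, cut at about 10% in these data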;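 further: 0% = DMSO wells and 100% = sodium butyrate wells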
# DAX1 inh-1 – inhibitors of human orphan nuclear receptor DAX1 (NR0B1); HEK293 Gal4-DAX1 luciferase reporter, luminescence; 340,000 tested, 0.99% active; AID 504766; inhibition, % at 6.75 µM; P51843;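 active means inhibition above the mean over all tested compounds plus 3 SD, cut at about 4.2% in these data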;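 further: 0% = DAX1-transfected cells with DMSO and 100% = empty-vector control cells with DMSO; inhibition shows as a rise in luminescence from relieved DAX1 repression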
# hcDAF-12 act – activates DAF-12 receptor from parasite H. contortus. activation, % at 6.8 µM. AID 652067. 370,000 tested, 1.4% active. HEK293 hcDAF-12 lit1-tk-luc reporter, luminescence; 0% DMSO, 100% Δ7-dafachronic acid;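 active means activation above the mean of all tested compounds plus 3 SD, cut at about 5.5% in these data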;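 further: 100% = response to 3 µM Δ7-dafachronic acid high control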
# DAX1 inh-2 – inhibitors of DAX1 repression of SF-1 activated StAR promoter | HEK293T StAR-luciferase reporter, SF-1/DAX-1 repression relief | inhibition, % at 6.8 µM | 370,000 tested, 1.1% active | AID 652010;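 active means inhibition above the mean over all tested compounds plus 3 SD, cut at about 3.6% in these data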;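 further: 0% = DAX-1 cells with DMSO and 100% = cells lacking DAX-1 with DMSO; higher inhibition means more luminescence from relief of DAX-1 repression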
# LXR ag – counter-screen for hcDAF-12 agonists: agonists of human LXR-beta | shares compounds with hcDAF-12 act | HEK293 Gal4-LXR tk-luc reporter, luminescence, 24 h; normalized: DMSO 0%, positive control 100% | activation, % at 6.8 µM | 3,400 tested, under 10 active;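 active means mean percent activation of the reporter above a cutoff set as the average over tested compounds plus their standard deviation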
# Target sequence (P55055 whole entry, looked up, the tested form may be a part): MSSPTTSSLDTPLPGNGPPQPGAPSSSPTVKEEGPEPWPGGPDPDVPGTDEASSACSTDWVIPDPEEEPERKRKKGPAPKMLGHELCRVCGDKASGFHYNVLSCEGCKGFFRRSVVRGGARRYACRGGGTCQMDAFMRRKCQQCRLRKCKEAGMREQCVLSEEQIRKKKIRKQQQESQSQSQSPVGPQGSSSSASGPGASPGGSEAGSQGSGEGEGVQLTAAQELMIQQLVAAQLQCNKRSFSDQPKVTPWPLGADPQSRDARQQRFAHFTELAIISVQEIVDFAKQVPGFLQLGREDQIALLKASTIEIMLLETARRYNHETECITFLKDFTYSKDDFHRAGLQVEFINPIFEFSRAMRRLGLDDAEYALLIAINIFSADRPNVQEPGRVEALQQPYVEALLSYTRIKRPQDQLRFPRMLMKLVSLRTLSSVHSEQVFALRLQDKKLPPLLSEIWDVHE
# hcDAF12 ag – hcDAF-12 agonism, confirmation assay. shares compounds with hcDAF-12 act. HEK293 hcDAF-12 lit1-tk-luc reporter, luminescence; % of Δ7-dafachronic acid response. activation, % at 6.8 µM. 3,400 tested, 61% active;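 active means mean activation across triplicate tests above the threshold derived from the earlier primary screen, cut at about 5.5% in these data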;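 further: 0% = DMSO only wells and 100% = 3 µM Δ7-dafachronic acid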
# hgDAF12 conf – hgDAF-12 agonism, confirmation assay; shares compounds with hgDAF12 agonist; HEK293 GAL4-hgDAF12 luciferase reporter, agonist mode; percent of butyrate response; activation, % at 6.8 µM; 3,300 tested, 80% active; AID 743050;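 active means mean activation over triplicate wells above the hit cutoff derived from the earlier primary screen, cut at about 11% in these data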;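 further: 0% = DMSO low control and 100% = 2 mM sodium butyrate high control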
# LXRb DAF12 ctr – LXR-beta agonism as DAF-12 counter-screen | shares compounds with hgDAF12 agonist | HEK293 Gal4-LXR luciferase reporter, 24 h | activation, % at 6.8 µM | 3,300 tested, under 10 active;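 active means mean activation of the triplicate above a set limit carried over from the primary screen, none filed active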
# * = called active by the depositor; · = no result given.
SMILES,ssDAF-12 act,hgDAF12 agonist,DAX1 inh-1,hcDAF-12 act,DAX1 inh-2,LXR ag,hcDAF12 ag,hgDAF12 conf,LXRb DAF12 ctr
Cc1ccc(-n2ncc(C(=O)NC3CC3)c2C2CCN(C(=O)OC(C)(C)C)CC2)cc1,-1,-1,1,0,0,·,·,·,·
COc1ccc2cc(-c3ccccc3)ncc2c1,1.8*,16*,2,13*,3,2,14*,20*,1
CC(=O)Nc1ccc(-c2ccnc3c2CC(C)(C(=O)NCCc2ccccc2)O3)cc1 (stereo unspecified),-1,1,·,-2,-1,·,·,·,·
COc1ccc(CN2C(=O)C(CC(=O)NCc3cccs3)CC(C(=O)N(C(C)C)C(C)C)=C2C)cc1 (stereo unspecified),-1,1,0,0,0,·,·,·,·
O=c1c(/C=C(\O)c2ccc(F)cc2)nc2ccccc2n1-c1ccccc1,-1,0,0,-2,0,·,·,·,·
CCN(CC(=O)NC(C)(C)C)Cc1cc(=O)n2c(-c3ccccc3)csc2n1,-1,0,0,-1,-1,·,·,·,·
Cc1cc(NC(=O)c2ccccc2)sc1C,0,19*,0,9.9*,4,1,5,17*,1
Cc1ccc(C(=O)Nc2nc3c(s2)CCCC3)o1,0,13*,2,11*,3.8*,2,7.0*,16*,1
COc1ccc(NC(=O)Nc2nnc(-c3ccccc3F)s2)cc1,-1,-3,1,-2,1,·,·,·,·
Cn1c(SCc2ccccc2F)nc2cccnc21,0,14*,3,8.0*,2,1,5.7*,18*,1
COC1=C/C(=C/c2c(O)c(C#N)c3ccccn23)C=CC1=O,0.9*,14*,4,11*,2,0,4,11*,0
CCc1nnc(NC(=O)c2ccc3ccccc3n2)s1,2.6*,14*,1,13*,3.9*,1,15*,18*,1
O=C(NC(=S)Nc1cnc2ccccc2c1)c1ccccc1,1.9*,21*,5.9*,7.4*,4.2*,1,6.6*,13*,1
CCOc1ncccc1C(=O)OCC(=O)Nc1ccc(-c2nc3ccc(C)cc3s2)cc1,1.0*,18*,1,7.5*,4.4*,2,5.7*,18*,1
Cc1cc(Cl)ccc1C(O)c1ncc(-c2ccc3ccccc3c2)[nH]1 (stereo unspecified),0,2,·,1,0,·,·,·,·
C=CCn1c(SCC(=O)Nc2ccc(-c3nc4ccc(C)cc4s3)cc2)nnc1-c1ccccc1,0,18*,1,7.2*,4.5*,1,2,10,1
Cc1ccccc1-c1noc(-c2ccc(O)cc2)n1,1,18*,1,6.9*,3,1,4,16*,1
Cc1cccc(NC(=O)c2nc[nH]c2C(=O)NC2CCN(C(=O)OC(C)(C)C)CC2)c1,-1,0,1,-1,0,·,·,·,·
O=C(Nc1ccc2c(c1)OCCO2)c1cccc2nc3ccccc3nc12,-2,3,0,-2,-1,·,·,·,·
COc1cc2c(cc1NC(=O)C(C)Sc1nc3ccccc3n1C)oc1ccccc12 (stereo unspecified),0,-3,-1,1,0,·,·,·,·
Cc1[nH]c2ccccc2c1/C=C/c1nc2ccccc2c(=O)[nH]1,0,14*,2,6.9*,4.4*,1,5.8*,18*,1
CCOc1ccc(NC(=O)c2nsc(Cl)c2Cl)cc1,0.9*,18*,4,7.2*,4.4*,1,6.6*,18*,1
CN1/C(=C\C=C2/SC(=S)NC2=O)C(C)(C)c2ccccc21,-3,-5,-4,-4,-3,·,·,·,·
CNC(=O)c1c(NC(=O)C2=COCCO2)sc2c1CCC(C)C2 (stereo unspecified),-1,2,0,-2,-2,·,·,·,·
COCCN1Cc2c(sc(C)c2C)N(C(=O)c2ccccc2)C1,1.7*,14*,2,9.2*,2,0,3,8,0
SMILES,ssDAF-12 act,hgDAF12 agonist,DAX1 inh-1,hcDAF-12 act,DAX1 inh-2,LXR ag,hcDAF12 ag,hgDAF12 conf,LXRb DAF12 ctr
Cc1ccc(NC(=O)/C=C/c2cccs2)c([N+](=O)[O-])c1,-1,14*,2,6.8*,1,1,6.5*,19*,1
COc1ccc(C2c3ccccc3NC3C2C(=O)N(Cc2ccc(OC)cc2OC)[C@H]3Cc2ccccc2)cc1 (stereo partly specified),-2,4,·,-1,-1,·,·,·,·
Oc1ccc(-c2cnc(-c3ccc(O)cc3)nc2)cc1,1.2*,17*,-2,6.9*,3,3,8.7*,17*,1
O=C(CSc1nnc2ccccn12)Nc1ccccc1[N+](=O)[O-],-1,4,3,4,0,·,·,·,·
Cc1cc(C)c(C#N)c(SCc2nc3ccccc3[nH]2)n1,3.6*,15*,4.8*,18*,3,1,11*,12*,0
Cc1ccc(NC(=O)c2ccc3ccccc3n2)nc1,3.5*,16*,3,16*,3.8*,2,17*,20*,1
COC(=O)c1nn(-c2ccc(-c3ccccc3)cc2)cc1O,1,14*,-3,8.3*,4,2,8.2*,18*,1
Cc1nc(-c2coc3cc(O)c(C)cc3c2=O)cs1,1,13*,-2,10*,2,2,10.0*,15*,1
COc1cc(OC)cc(-c2cc3ccc(OC)cc3cn2)c1,0.9*,16*,3,6.7*,1,2,6.6*,19*,1
CC1(C(=O)Nc2cccc3cccnc23)CCN1Cc1cccc2c1OCO2 (stereo unspecified),-2,-3,·,0,1,·,·,·,·
Cc1cccc(-c2cnc3cccnn23)c1,-1,7,·,-2,2,·,·,·,·
O=C(CCN1CCOCC1)Nc1cc(C(=O)Nc2ccc(Cl)cc2)ccc1N1CC2CC(C1)c1cccc(=O)n1C2 (stereo unspecified),-1,-3,0,-3,-2,·,·,·,·
COc1ccc(NC(=O)N2CCc3ccccc3C2)cc1OC,-1,2,1,-1,-1,·,·,·,·
CC(=O)c1ccc(OCc2cc(C(=O)NC(C)c3cnn(C)c3)no2)cc1 (stereo unspecified),0,7,0,1,3,·,·,·,·
COCCN(Cc1nc(-c2ccc(-c3ccccc3)cc2)oc1C)C(C)C,1.1*,15*,-4,10*,2,1,7.5*,18*,1
CC1(C(=O)NS(=O)(=O)Cc2cccc(Cl)c2)CCN1C(=O)CC1CCCC1 (stereo unspecified),-1,0,·,-1,0,·,·,·,·
O=C(Nc1nc2c(s1)CCCC2)c1ccc(Br)o1,1.3*,16*,0,13*,2,2,10*,18*,1
